Screens as filed in PubChem BioAssay.
The entries come from a sample that favours hits as a whole.
GFP derepression: derepresses silenced GFP locus in mouse C127i cells. mouse C127i GFP locus derepression, cytometry, 30 h. 0.09% of 68,000 active. Potency, µM (top dose mostly 46.1 µM), without a hit: at the highest dose GFP derepression (activation); further: % of control where 0% means no effect
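Locus derepression in mouse mammary C127i cells whose integrated CMV-GFP reporter is normally silent; GFP expression after 30 h compound treatment was quantified by counting fluorescent cells.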
IkB sig inh: IkB pathway inhibition in ABC-DLBCL cells; ABC-DLBCL IkBa-CBG/CBR dual luciferase ratio, 4 h; response scale: scaled: untreated 0%, proteasome inhibitor 100%; Potency, µM (doses to about 57.1 µM), for inactives: at the highest dose IkBa stabilization activation; 0.04% of 110,000 active; AID 445; active means well fitted curve in the direction sought with a large enough effect in the signal ratio, not every such curve was filed as active; inconclusive means small, poorly fitted or top-dose-only effect, or a change in a side signal; the % refers to the signal ratio;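 further: potency means the concentration at half of the fitted maximal effect; the direction sought is a rising ratio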
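In this assay, an IκBα–CBG68 fusion accumulates when IKK-driven degradation is blocked; native CBR normalizes for cell number. OCI-Ly3 cells were treated 4 h with compound and doxycycline, then green and red light read after Chroma-Glo addition.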
ERK AVP inh: vasopressin-driven ERK pathway inhibition | HEK293-V1b, vasopressin-stimulated pERK AlphaScreen | Potency, µM (highest dose often 57.5 µM), for inactives: top-dose activity, negative = inhibition, hits mostly inhibitors | 0.99% of 72,000 active; further: potency means the concentration at half of the fitted maximal effect; on the % scale 0 is the no-effect control and ±100 the full control effect; nearly all actives have a fitted effect of over 55% in size
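HEK293 cells stably expressing V1b receptor, preincubated 30 min at 37 °C with compound, then stimulated 5 min with 25 nM vasopressin. Phospho-ERK by AlphaScreen SureFire after 5 h RT; normalized to DMSO and vasopressin; AC50 by Hill fit.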
HBB splice mod: alters splicing of the hemoglobin beta chain. HBB splicing reporter cell assay, activation; EGFP reporter with mutant IVS2-654 intron; response scale: normalised to 500 nM splice-correcting PNA. AID 925. 0.06% of 65,000 active. Potency, µM (doses to about 46.1 µM), for the others: top-dose activation, hits mostly activators; further: potency means the concentration at half of the fitted maximal effect; 0% is about no effect
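HeLa cells stably expressing EGFP interrupted by mutant beta-globin intron 2 (IVS2-654), 500/well in 2% FCS. Treated with compound for 2 days at 37C. Splicing correction scored as total well GFP intensity (488 nm excitation, 500-520 nm emission); 500 nM antisense PNA served as control.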
CRE-bla Fsk: modulators of forskolin-stimulated CRE signaling in CHO cells. 2.5% of 71,000 active. Potency, µM (top dose mostly 38.2 µM), inactives show at the top dose activity change, negative = inhibition, actives largely listed as activators. CHO CRE-bla reporter (cAMP response element driving beta-lactamase), forskolin EC10, beta-lactamase ratio; active means well fitted activation curve with a large enough effect in the signal ratio, with a control signal flat, not every such curve was filed as active; inconclusive means small, poorly fitted or top-dose-only effect, or effect the other way, or a change in a side signal; the % refers to the signal ratio; further: potency means the concentration at half of the fitted maximal effect; % of control where 0% means no effect
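Modulation of forskolin signalling: compounds in titration series added with EC10 NKH 477 to CHO cells carrying a CRE-driven beta-lactamase reporter, 3 h, 37C. CCF4 FRET ratio (460/530 nm, ex 405 nm) gives %activity and AC50.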
Numbers without * were called inactive; ? = inconclusive; nt = no result given; [ ] = remark or other dose. Unless noted, the call rests on the fitted dose curve; in most records, active means well fitted curve in the direction sought with a large enough effect; inconclusive means small, poorly fitted or top-dose-only effect, or another doubt; inactive means no such curve, though single readings can be large; an effect the other way counts as inactive or inconclusive.

SMILES	GFP derepression	IkB sig inh	ERK AVP inh	HBB splice mod	CRE-bla Fsk
CN(Cc1ccccc1)c1nc2c(c(=O)[nH]c(=O)n2C)n1CCOc1ccccc1	0.0%	-1.4%	12.6µM*	-1.7%[57.5 µM]	5.01µM*
Cc1cc(NC(=O)CSc2nnc(COc3cccc(C)c3C)n2Cc2ccco2)no1	0.0%	0.0%	-8.1%	0.1%[57.5 µM]	-7.4%
COc1ccc(/C=C(\C#N)C(N)=O)cc1OC	6.6%[9.22 µM]	-1.4%[11.4 µM]	-4.3%[11.5 µM]	0.7%[9.22 µM]	23.0%[7.6 µM]
Cc1nnc(SCc2cn3ccsc3n2)n(N)c1=O	0.0%	0.6%	17.3%	2.1%[57.5 µM]	2.0%
COc1ccccc1NC(=O)CSc1nccc(=O)[nH]1	0.0%	-4.1%	-12.6%	-0.2%	0.501µM*
CN(Cc1ccccc1)c1nc2c(c(=O)n(C)c(=O)n2C)n1CCCc1ccccc1	-2.1%	?	20µM*	2.0%[0.369 µM]	-14.0%
COC(=O)[C@H](C)NC(=O)Nc1ccc(OC)c(OC)c1	2.9%	-2.0%	-8.5%	0.3%	?
COc1cccc(-c2nn(C)c3sc(C(=O)NCc4ccc(C)o4)cc23)c1	-0.4%	?	24.5%	-1.8%	6.31µM*
COCCn1c(=O)c(-c2ccccc2)nc2cnc(Nc3cccc(OC)c3)nc21	-2.3%[9.22 µM]	-4.7%[11.4 µM]	9.7%	2.4%	?
CN(C)c1ncc2nc(-c3ccc(F)cc3)c(=O)n(C3CC3)c2n1	16.7%[9.22 µM]	-3.5%[11.4 µM]	28.2%	-1.5%	2µM*
O=C(c1ccc2c(c1)N(Cc1ccccc1)C(=O)c1ccccc1S2(=O)=O)N1CCN(c2ccccc2)CC1	nt	-1.5%	nt	nt	nt
C#CCCCO/N=C1/C[C@@H](O)[C@@H](O)[C@@H]2[C@@H]3C(=O)N(C4CCCCC4)C(=O)[C@H]3CC[C@H]12	nt	nt	6.1%[11.5 µM]	1.2%[9.22 µM]	nt
COc1ccc(N2CCN(S(=O)(=O)c3c(C)nc4sc(C)cn4c3=O)CC2)cc1	nt	-0.2%	nt	nt	nt
CC(C)Cn1c(-c2cccs2)nc2nc3ccccc3nc21	-0.5%	0.0%	6.3%	3.2%[0.369 µM]	12.6µM*
COCCn1c(=O)c(-c2ccc(F)cc2)nc2cncnc21	0.0%[9.22 µM]	0.7%[11.4 µM]	9.6%	0.1%	?
COc1cc(NC(=O)CCNS(=O)(=O)c2ccc3c(c2)CCN3C(=O)C2CC2)cc(OC)c1	nt	5.5%	nt	nt	nt
Cc1ccc2nc(NC(=O)C3CCN(S(=O)(=O)c4cccs4)CC3)sc2c1	-1.0%	-1.1%	25.1µM*	1.4%	?
COCCn1c(=O)c(-c2ccc(OC)cc2)nc2cnc(OC)nc21	5.4%[9.22 µM]	2.2%[11.4 µM]	-5.3%	0.2%	10µM*
Nc1ccc2nc(-c3ccc(Cl)cc3)[nH]c2c1	nt	?	nt	-0.2%	?
CCCCCn1c(N(C)Cc2ccccc2)nc2c1c(=O)[nH]c(=O)n2C	nt	-1.6%	nt	0.1%	10µM*
COc1ccc(-n2nc(C)c3c(C(F)(F)F)cc(-c4cccnc4)nc32)cc1	nt	0.8%	nt	nt	nt
COc1cc2cc3c4c(cc(OC)c(OC)c4c2cc1OC)CCN3C	2.3%[9.22 µM]	3.4%[11.4 µM]	?	nt	0.794µM*
C=CCOC(=O)c1[nH]c2c(c1C)C(=O)CC(c1ccco1)C2 (configuration not stated)	-4.5%	?	?	-1.2%	0.501µM*
O=C(CCC1COc2ccccc2O1)Nc1ccccn1 (configuration not stated)	0.0%	-2.7%	2.4%	-1.9%	10µM*
CCCCN(CC)C(=O)CSc1nc2n[nH]c(C)c2c(=N)n1-c1cccc(OC)c1	nt	0.1%	nt	nt	nt
SMILES	GFP derepression	IkB sig inh	ERK AVP inh	HBB splice mod	CRE-bla Fsk
COc1cc(OC)c(NS(=O)(=O)c2c(C(=O)N3CCC(C)CC3)c(C)n(C)c2C)cc1Cl	nt	-1.1%	nt	nt	nt
CC(=O)SC1CC2=CC(=O)CC[C@@]2(C)C2CC[C@@]3(C)[C@@H](CC[C@@]34CCC(=O)O4)C12 (some centres not stated)	nt	nt	10.5%	nt	nt
c1ccc(CNc2ncnc3nc[nH]c23)cc1	5.1%[20.6 µM]	4.8%[25.6 µM]	3.6%[25.7 µM]	-1.3%[20.6 µM]	-5.1%[17.1 µM]
COC(=O)c1cccc(Oc2nc3c(c(=O)n(C)c(=O)n3C)n2C(C)C)c1	nt	-1.7%	nt	-0.6%	2.51µM*
Cc1ccn2c(CCc3nnc4cc(C)ccn34)nnc2c1	-1.3%[9.22 µM]	0.6%[11.4 µM]	-2.4%[11.5 µM]	-1.2%[9.22 µM]	2.7%[7.6 µM]
Nc1nc(CN2CCN(c3cccc(Cl)c3)CC2)nc(N2CCCc3ccccc32)n1	0.0%	?	6.31µM*	-0.3%	?
Cc1ccc(C)c(S(=O)(=O)n2nc(C)c(S(=O)(=O)N3CCCCCC3)c2C)c1	nt	0.6%	nt	nt	nt
CCCC(=O)c1ccc(N2CCN(C(=O)c3ccccc3Br)CC2)c(F)c1	-0.3%	?	25.1µM*	-1.3%[9.22 µM]	?
CCCn1c(SCc2ccccc2)nc2c1c(=O)[nH]c(=O)n2C	2.4%	4.0%	-12.2%	nt	?
CN(C)c1ccc(C(=C2C=CC(=[N+](C)C)C=C2)c2ccc(N(C)C)cc2)cc1	nt	?	10µM*	-0.8%	?
CC1(C)Cc2c(sc3c2c(=N)n(Cc2ccco2)c(=O)n3Cc2ccc(F)cc2)CO1	-1.3%	-0.9%	-17.0%	-0.8%	3.98µM*
CCOC(=O)c1c(NC(C)=O)c2c3c(sc2n1Cc1cc(C)ccc1C)CCCC3	nt	1.0%	nt	nt	nt
CCC(Sc1nc2n[nH]c(C)c2c(=N)n1-c1cccc(Cl)c1)C(=O)NCCOC (configuration not stated)	4.8%	-2.3%	2.0%	-1.1%	12.6µM*
Fc1ccc(-c2nc(-c3cccs3)c(-c3cccs3)[nH]2)cc1	nt	0.7%	nt	nt	nt
C/C=C/COC(=O)c1[nH]c2c(c1C)C(=O)CC(c1ccc(N(C)C)cc1)C2 (configuration not stated)	3.4%	6.6%	?	-0.3%	12.9%
COCCn1c(N)c(C(=O)NCC2CCCO2)c2nc3ccccc3nc21 (configuration not stated)	-1.4%[20.6 µM]	nt	nt	nt	nt
CCOC(=O)Cc1nnc(NC(=O)c2ccccc2OCC)s1	9.4%	-4.2%	-21.8%	4.3%	12.6µM*
Cc1c(C(=O)OC2CCCCC2)[nH]c2c1C(=O)CC(c1ccc(F)cc1)C2 (configuration not stated)	nt	-3.4%	nt	nt	nt
Oc1ccc(-c2nc(-c3ccc(F)cc3)c(-c3ccncc3)[nH]2)cc1	-1.9%	?	7.94µM*	0.5%	?
COc1ccccc1OCc1nnc(SCC(=O)c2cc(Cl)ccc2OC)o1	-1.9%	?	31.6µM*	0.0%[57.5 µM]	-0.2%
COc1ccc(NC(=O)c2cc3c(=O)n(C)c4ccccc4c3n2C)cc1OC	nt	3.2%	?	-0.1%	3.98µM*
CCOc1cc(CN2CCN(S(=O)(=O)c3ccc(C)cc3)CC2)ccc1OC	nt	-1.3%	nt	nt	nt
CCC1CCCCN1C(=O)CSc1n[nH]c(-c2ccccc2Cl)n1 (configuration not stated)	nt	-0.7%	nt	nt	nt
CCCSc1nc2c(c(=O)[nH]c(=O)n2C)n1Cc1ccc(C)cc1	0.0%	0.6%	-7.0%	0.6%[0.369 µM]	21.6%
